Experiment [1] is described as follows: yeast TOR pathway RPL19A-GFP modulators, primary screen, cell-based, S. cerevisiae, multiplex flow cytometry (AID 1862; in the data active = percent of DMSO control GFP below about 86%;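 note: lower values mimic rapamycin by blocking the RPL19A rise seen in DMSO cells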). As to conditions: S. cerevisiae RPL19A-GFP strain, flow cytometry fluorescence, 3 h; at 10 µM; stronger effect = lower value. (In general: A flow cytometer gives signals particle by particle.)
Experiment [2] is described as follows: modulators of MEP2-GFP levels in yeast, primary screen, S. cerevisiae, multiplex flow cytometry (AID 1867).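 Note: median GFP channel fluorescence of barcode-gated MEP2-GFP cells measured by flow cytometry.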 To be noted: S. cerevisiae MEP2-GFP strain, 3 h, at 10 µM, stronger effect = higher value, 100% means same as DMSO wells.
Experiment [3] in a line: modulators of CIT2-GFP expression in yeast, primary screen, S. cerevisiae, GFP fusion, multiplex flow cytometry (AID 1870;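 active = percent response above a set limit, the screen-wide mean plus 3 SD, cut at about 130% in these data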;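 note: barcoded CIT2-GFP strain pooled with four other GFP strains with rapamycin as positive control; median GFP fluorescence per well over plate mean of DMSO wells so 100% = DMSO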). To be noted: 3 h, at 10 µM, stronger effect = higher value.
Experiment [4] is described as follows: modulators of LAP4-GFP expression in yeast, primary screen, S. cerevisiae, multiplex flow cytometry (AID 1873;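 active = GFP signal, as percent of the solvent control, above the screen mean plus 3 SD, about 149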). To be noted: 3 h, at 10 µM, stronger effect = higher value.
Experiment [5] in a line: modulators of AGP1-GFP expression in yeast TOR pathway, primary screen, cell-based, multiplex flow cytometry, S. cerevisiae (AID 1887;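 active = GFP signal above the screen-wide mean plus 3 SD, that is over about 124.5% of the solvent control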;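 note: AGP1-GFP fusion strain of S. cerevisiae within a five-strain barcoded multiplex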). To be noted: 3 h, at 10 µM, stronger effect = higher value.
Experiment [6] is described as follows: inhibitors of CD8+ T cell-vesicle binding, pilot screen, LFA-1/ICAM-1 modulator project, MLPCN validation set, flow cytometry (AID 2523;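 active = response below a set limit, under 55% cells CD8-positive and vesicle-bound, and CD8 cells' 90th-percentile brightness under 279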;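 for vesicle binding response: mean PE anti-B7-1 fluorescence of CD8+ cells relative to row control; 100% = QL9-loaded vesicles with DMSO vehicle in the same plate row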). As to conditions: 2C mouse CD8+ T cells, at 7 µM, stronger effect = lower value; double positive events: measured here: CD8+/vesicle+ event percentage.
For experiment [7], the target named is Integrin beta-1 (Homo sapiens) + Integrin alpha-4 (Homo sapiens) (UniProt P13612+P05556). Briefly: inhibition of HUTS-21 binding to VLA-4, pilot screen, VLA-4 allosteric modulator project, U937 cells, HUTS-21 mAb, flow cytometry, validation set (AID 2674;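 active = inhibition above 50%, about 3 SD of the validation set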;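 note: antibody binding induced by the VLA-4 ligand LDV present at three times its Kd; 0% = LDV ligand with antibody and no compound and 100% = antibody without LDV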). As to conditions: HUTS-21 LIBS mAb binding, at 6.7 µM, stronger effect = higher value, binding induced by LDV ligand.
Integrin beta-1 (Homo sapiens) + Integrin alpha-4 (Homo sapiens), sequence (P05556 whole entry, looked up): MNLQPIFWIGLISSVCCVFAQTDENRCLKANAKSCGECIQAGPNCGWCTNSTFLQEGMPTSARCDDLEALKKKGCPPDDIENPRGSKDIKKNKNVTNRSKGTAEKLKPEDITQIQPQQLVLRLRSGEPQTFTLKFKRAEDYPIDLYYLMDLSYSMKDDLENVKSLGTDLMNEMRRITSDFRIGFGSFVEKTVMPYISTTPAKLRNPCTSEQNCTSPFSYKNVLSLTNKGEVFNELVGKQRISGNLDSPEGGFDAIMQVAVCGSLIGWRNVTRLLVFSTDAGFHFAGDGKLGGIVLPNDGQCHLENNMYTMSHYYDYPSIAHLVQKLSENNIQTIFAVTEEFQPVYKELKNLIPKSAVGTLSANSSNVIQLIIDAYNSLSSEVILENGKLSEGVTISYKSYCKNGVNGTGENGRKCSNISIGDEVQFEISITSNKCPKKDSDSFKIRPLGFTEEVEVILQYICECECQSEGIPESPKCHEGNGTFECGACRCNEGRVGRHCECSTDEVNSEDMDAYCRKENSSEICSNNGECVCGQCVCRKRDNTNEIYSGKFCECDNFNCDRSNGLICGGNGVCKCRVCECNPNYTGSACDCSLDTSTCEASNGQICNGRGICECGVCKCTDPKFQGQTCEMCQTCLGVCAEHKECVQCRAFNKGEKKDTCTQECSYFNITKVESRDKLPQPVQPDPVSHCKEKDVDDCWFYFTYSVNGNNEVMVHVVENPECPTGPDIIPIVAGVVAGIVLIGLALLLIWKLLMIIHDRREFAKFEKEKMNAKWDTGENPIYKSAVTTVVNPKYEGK
Integrin beta-1 (Homo sapiens) + Integrin alpha-4 (Homo sapiens), sequence (P13612 whole entry, looked up): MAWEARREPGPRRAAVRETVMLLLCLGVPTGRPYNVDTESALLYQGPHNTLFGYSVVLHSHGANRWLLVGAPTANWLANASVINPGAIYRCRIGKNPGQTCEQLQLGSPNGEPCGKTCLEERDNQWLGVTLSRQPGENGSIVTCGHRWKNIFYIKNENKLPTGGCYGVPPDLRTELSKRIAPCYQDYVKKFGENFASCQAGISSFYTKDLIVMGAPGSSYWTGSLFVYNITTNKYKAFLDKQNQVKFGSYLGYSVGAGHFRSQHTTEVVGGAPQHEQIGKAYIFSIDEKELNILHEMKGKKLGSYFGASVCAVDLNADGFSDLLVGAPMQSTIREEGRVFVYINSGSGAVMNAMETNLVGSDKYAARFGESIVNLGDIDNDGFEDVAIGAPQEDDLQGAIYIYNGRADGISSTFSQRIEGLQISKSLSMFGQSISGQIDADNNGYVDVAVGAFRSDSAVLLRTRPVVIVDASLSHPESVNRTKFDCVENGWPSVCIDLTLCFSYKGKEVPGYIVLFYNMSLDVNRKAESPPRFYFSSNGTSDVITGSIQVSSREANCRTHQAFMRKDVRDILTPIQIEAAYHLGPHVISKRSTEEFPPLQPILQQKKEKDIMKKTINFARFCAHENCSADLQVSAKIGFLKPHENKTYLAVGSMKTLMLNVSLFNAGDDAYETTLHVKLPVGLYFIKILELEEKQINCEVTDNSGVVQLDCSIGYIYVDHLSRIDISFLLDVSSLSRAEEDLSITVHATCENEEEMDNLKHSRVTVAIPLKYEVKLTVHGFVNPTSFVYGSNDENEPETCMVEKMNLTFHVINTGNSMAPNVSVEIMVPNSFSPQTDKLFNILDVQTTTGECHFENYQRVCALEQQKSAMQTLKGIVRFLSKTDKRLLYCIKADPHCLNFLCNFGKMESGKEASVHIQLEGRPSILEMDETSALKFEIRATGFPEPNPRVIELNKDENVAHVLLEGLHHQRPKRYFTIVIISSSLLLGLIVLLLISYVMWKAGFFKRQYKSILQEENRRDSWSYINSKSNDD

Experiment [8] in a line: superoxide lowering in aged yeast cells, pilot screen, validation compound set (AID 2706;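 active = superoxide response below 65% of plate, a cut near 3 SD across the whole screen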;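 note: yeast exposed to compound for one week at 30 degrees C before staining; 100% = mean of all compound wells on the same plate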). To be noted: S. cerevisiae aging, superoxide DHE fluorescence; at 10 µM; stronger effect = lower value.
The target of experiment [9] is Beta-adrenergic receptor kinase 1 (Homo sapiens) (UniProt P25098). Briefly: GRK2 binders displacing RNA aptamer, biochemical, validation, human GRK2, bead flow cytometry (AID 488806;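 active = aptamer binding inhibition above 30%, about 3 SD of noise from non-fluorescent compounds; inactive = inhibition at or below 30%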). As to conditions: bead-bound GRK2, FAM-aptamer displacement, at 10 µM, stronger effect = higher value.
Beta-adrenergic receptor kinase 1 (Homo sapiens), sequence (P25098 whole entry, looked up): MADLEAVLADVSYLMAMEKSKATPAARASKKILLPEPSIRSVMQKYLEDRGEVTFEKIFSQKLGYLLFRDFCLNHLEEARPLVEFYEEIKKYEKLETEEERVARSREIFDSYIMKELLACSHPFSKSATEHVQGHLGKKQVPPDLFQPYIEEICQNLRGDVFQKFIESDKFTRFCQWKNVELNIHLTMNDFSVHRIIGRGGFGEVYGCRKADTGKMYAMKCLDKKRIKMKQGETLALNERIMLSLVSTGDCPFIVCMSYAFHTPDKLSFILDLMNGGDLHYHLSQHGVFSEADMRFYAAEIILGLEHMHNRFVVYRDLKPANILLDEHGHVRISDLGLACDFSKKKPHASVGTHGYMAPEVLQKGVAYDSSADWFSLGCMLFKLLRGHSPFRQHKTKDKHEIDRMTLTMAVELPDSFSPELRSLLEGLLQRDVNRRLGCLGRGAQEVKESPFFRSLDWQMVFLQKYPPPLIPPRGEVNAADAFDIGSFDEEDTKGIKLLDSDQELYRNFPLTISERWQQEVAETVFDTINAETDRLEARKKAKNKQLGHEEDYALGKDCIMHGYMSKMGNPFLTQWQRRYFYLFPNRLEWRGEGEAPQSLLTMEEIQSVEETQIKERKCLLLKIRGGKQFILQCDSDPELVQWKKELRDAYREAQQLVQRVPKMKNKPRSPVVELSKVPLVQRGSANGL
In experiment [10] the target is Beta-2 adrenergic receptor (Homo sapiens) (UniProt P07550). The experiment can be described thus: beta2AR agonists driving receptor internalization, pilot screen, cell-based, FAP fluorogen, flow cytometry, validation set (AID 504459;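 active = percent response above 42, roughly 3 SD of non-fluorescent test compounds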;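 note: agonist-driven loss of surface beta2AR via internalization measured by FAP dye flow cytometry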). As to conditions: Am2.2-beta2AR cells, FAP surface receptor flow cytometry; at 10 µM; stronger effect = higher value.
Beta-2 adrenergic receptor (Homo sapiens), sequence (P07550 whole entry, looked up): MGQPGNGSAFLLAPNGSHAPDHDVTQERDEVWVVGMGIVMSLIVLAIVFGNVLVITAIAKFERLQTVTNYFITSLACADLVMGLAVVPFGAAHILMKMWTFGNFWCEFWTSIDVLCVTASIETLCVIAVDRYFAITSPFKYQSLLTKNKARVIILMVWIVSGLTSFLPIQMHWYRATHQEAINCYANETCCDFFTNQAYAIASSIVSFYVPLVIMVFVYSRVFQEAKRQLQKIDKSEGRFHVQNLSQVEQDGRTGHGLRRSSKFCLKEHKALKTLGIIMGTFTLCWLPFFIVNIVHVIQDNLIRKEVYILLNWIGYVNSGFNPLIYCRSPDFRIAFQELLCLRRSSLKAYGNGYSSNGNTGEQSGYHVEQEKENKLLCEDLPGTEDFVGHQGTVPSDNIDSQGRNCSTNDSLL
The target of experiment [11] is AP-2 complex subunit beta (Homo sapiens) (UniProt P63010). Briefly: inhibitors of arrestin peptide binding to AP2, pilot screen, biochemical, validation set, GST-AP2 beads, flow cytometry (AID 504541;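 active = inhibition above 54%, about 3 SD of non-fluorescent compounds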;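 note: AP2 carries R879A mutation and is captured from E. coli lysate; bead-bound FITC arrestin peptide fluorescence measuring arrestin peptide binding to AP2; 0% = DMSO wells and 100% = excess unlabeled arrestin peptide control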). As to conditions: FITC arrestin peptide, at 10 µM, stronger effect = higher value, AP2 beta2 appendage fragment, R879A mutant.
AP-2 complex subunit beta (Homo sapiens), sequence (P63010 whole entry, looked up, the tested form may be a part, one chain of several): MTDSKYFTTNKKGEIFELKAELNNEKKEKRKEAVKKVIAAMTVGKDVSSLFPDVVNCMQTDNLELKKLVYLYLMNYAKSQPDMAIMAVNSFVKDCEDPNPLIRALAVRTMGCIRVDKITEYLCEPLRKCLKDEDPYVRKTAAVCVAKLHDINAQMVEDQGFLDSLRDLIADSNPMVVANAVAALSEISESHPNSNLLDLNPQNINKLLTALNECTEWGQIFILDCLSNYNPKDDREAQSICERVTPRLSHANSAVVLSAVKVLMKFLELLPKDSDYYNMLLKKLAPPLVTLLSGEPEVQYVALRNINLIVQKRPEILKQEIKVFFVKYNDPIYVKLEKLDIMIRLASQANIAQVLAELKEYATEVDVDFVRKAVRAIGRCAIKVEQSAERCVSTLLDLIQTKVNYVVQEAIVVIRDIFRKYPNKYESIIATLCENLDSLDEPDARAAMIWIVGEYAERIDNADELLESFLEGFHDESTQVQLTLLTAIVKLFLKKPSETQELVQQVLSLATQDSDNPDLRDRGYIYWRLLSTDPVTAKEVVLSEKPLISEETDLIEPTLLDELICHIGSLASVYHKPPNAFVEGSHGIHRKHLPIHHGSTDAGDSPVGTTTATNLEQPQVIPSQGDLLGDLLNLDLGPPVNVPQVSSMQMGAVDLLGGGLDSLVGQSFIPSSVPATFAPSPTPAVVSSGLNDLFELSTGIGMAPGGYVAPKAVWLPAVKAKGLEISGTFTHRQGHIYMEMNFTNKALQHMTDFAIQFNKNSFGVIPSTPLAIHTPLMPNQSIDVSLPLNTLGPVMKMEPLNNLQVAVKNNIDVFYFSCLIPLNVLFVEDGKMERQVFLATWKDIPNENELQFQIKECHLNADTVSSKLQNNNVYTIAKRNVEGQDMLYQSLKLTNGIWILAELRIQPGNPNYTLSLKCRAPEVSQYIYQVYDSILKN
Experiment [12] in a line: yeast V-ATPase proton transport modulators, S. cerevisiae, pHLuorin, HTS validation (AID 504600; in the data active = response above about 15%;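 note: plate controls were DMSO for no effect and reference compound for full effect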). To be noted: S. cerevisiae pHLuorin cytosolic pH, at 10 µM, stronger effect = higher value.
The subject of experiment [13] is anti-desmoglein-3 scFv antibody binding to human DSG3. Briefly: inhibitors of anti-DSG3 scFv binding to DSG3, pilot screen, biochemical, validation compound set, bead-based, flow cytometry (AID 588368;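 active = binding below the plate cutoff, the plate median minus 3 SD, with a reading above zero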;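 note: signal is the median channel fluorescence of bead-bound GFP antibody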). As to conditions: Protein G beads, DSG3-Fc, scFv-GFP binding, at 10 µM, stronger effect = lower value.
A short description of experiment [14]: inhibitors of fungal efflux pumps CDR1, CDR2, MDR1, pilot screen, validation compound set, multiplex, phenotypic (AID 588506;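 active = efflux inhibition above 0.42, the validation set average plus 4 SD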;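 note: Nile Red retained in cells so higher fluorescence means more efflux inhibition; 0 = negative control wells and 1 = enniatin B 25 µM full block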). As to conditions: S. cerevisiae pump-expressing triplex, Nile Red efflux flow cytometry; at 10 µM; stronger effect = higher value; the pumps come from Candida albicans.
Experiment [15] concerns the target ATP-binding cassette sub-family B member 6 (Homo sapiens) (UniProt Q9NP58). The experiment can be described thus: ABCB6 transporter inhibitors, pilot screen, K562-ABCB6 cells, flow cytometry, validation set (AID 588550;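 active = inhibition above the screen-wide mean plus 3 SD, about 51%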;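 note: 0% = DMSO wells and 100% = benzethonium chloride 70 µM positive control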). As to conditions: K562-ABCB6 porphyrin accumulation, 1 h, at 10 µM, stronger effect = higher value.
Experiment [16] in a line: promoters of myeloid differentiation in arrested cells, primary screen, cell-based, GFP/MAC1 double positive, flow cytometry, validation set (AID 588685;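 active = differentiation response of at least 50%, scaled between solvent and reference control, from cells with both markers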;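 note: compound exposure lasts four days before antibody staining and flow analysis; 0% = DMSO wells and 100% = 5 µM fulvestrant positive control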). As to conditions: ER-HoxA9 marrow cells, stronger effect = higher value, normalized: vehicle 0, fulvestrant 100.

Results filed as inconclusive are left out. Active and inactive are the calls of the source.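 Rule for the calls, unless noted: active = GFP response, as percent of the DMSO control, above the screen-wide mean plus 3 SD, about 139; inconclusive = no response measured because the compound's own fluorescence interfered; inactive = the rest.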

ATP-binding cassette sub-family B member 6 (Homo sapiens), sequence (Q9NP58 whole entry, looked up): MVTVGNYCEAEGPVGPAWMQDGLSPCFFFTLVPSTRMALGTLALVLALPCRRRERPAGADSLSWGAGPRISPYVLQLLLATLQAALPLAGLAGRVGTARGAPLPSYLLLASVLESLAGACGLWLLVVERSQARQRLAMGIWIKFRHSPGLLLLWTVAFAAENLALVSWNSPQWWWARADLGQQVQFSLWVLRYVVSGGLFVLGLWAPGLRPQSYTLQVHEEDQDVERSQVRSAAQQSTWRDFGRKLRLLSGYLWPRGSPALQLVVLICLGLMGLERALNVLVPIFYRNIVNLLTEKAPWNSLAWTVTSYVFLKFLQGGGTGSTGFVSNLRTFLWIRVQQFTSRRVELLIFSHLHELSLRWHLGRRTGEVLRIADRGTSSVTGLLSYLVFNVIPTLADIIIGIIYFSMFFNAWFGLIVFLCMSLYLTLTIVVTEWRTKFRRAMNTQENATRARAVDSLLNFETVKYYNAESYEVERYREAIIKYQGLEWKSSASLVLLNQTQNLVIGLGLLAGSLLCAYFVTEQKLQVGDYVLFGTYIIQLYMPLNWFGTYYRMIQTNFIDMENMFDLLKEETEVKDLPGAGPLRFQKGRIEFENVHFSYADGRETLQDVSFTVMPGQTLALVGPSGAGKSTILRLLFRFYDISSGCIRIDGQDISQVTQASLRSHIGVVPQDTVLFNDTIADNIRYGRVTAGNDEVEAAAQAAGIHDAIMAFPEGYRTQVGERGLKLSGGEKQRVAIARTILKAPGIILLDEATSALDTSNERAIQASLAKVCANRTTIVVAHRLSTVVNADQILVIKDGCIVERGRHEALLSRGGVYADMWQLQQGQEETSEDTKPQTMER

As to `O=C(c1cc2cc(Br)ccc2o1)N1CCCC1`, the percent of DMSO control GFP in experiment [1] is 101% (inactive). The GFP response vs DMSO in experiment [2] is 106% (inactive); in [4], 139% (inactive). In experiment [3], the percent response of DMSO control is 97.6% (inactive). In addition, the GFP response, % of DMSO in [5] was 99.4% (inactive). In addition, the double positive events in experiment [6] was found to be 56.9%. For the same molecule, the vesicle binding response in experiment [6] is 146% (inactive). Besides, the inhibition (in general, the drop in the measured response relative to a control, in per cent) was -5.11% (inactive) in experiment [7], -6.7% (inactive) in experiment [11] and 9% (inactive) in experiment [15]. The superoxide response (% of plate) in experiment [8] was 93.6% (inactive). In addition, the aptamer binding inhibition in experiment [9] is 0% (inactive). Further, the response was -10.4% (inactive) in experiment [10] and 0.97% (inactive) in experiment [12]. For the same molecule, in experiment [13], the binding (% of control) was 103% (inactive). In addition, the efflux inhibition (fraction of control) in experiment [14] was -0.07 (inactive). The differentiation response in [16] was -3.11% (inactive).

With `Cc1ccc(C2CC(=O)C(C=NCCN3CCN(CC(=O)Nc4cc(C)cc(C)c4)CC3)=C(O)C2)cc1` (stereo not given), in experiment [1], the percent of DMSO control GFP is 103% (inactive). Further, the values for the GFP response vs DMSO in experiment [2] and in experiment [4] were 103% (inactive) and 108% (inactive), respectively. The percent response of DMSO control in experiment [3] is 97.6% (inactive). Also, the GFP response, % of DMSO in experiment [5] was 105% (inactive). This molecule also displayed a double positive events in experiment [6] of 60.5%. The vesicle binding response in [6] was 196% (inactive). Moreover, the inhibition in [7] was -17.2% (inactive); in experiment [11], -1.73% (inactive); in experiment [15], 13% (inactive). The superoxide response (% of plate) in experiment [8] is 102% (inactive). Moreover, the aptamer binding inhibition in [9] was -3% (inactive). In addition, the response was -1.95% (inactive) in [10] and -0.35% (inactive) in experiment [12]. Moreover, the binding (% of control) in experiment [13] is 103% (inactive). In [14], the efflux inhibition (fraction of control) was -0.05 (inactive). For the same molecule, the differentiation response in experiment [16] is -16.3% (inactive).

Turning to `CC(=O)c1c(C)c(C)c2n1CCn1c(C)ccc1-2`, in experiment [1], the percent of DMSO control GFP is 105% (inactive). The GFP response vs DMSO in [2] is 107% (inactive); in experiment [4] it was 121% (inactive). Further, the percent response of DMSO control in experiment [3] was 93.1% (inactive). Also, the GFP response, % of DMSO in experiment [5] was 107% (inactive). Also, the double positive events in experiment [6] came out at 60.2%. Also, the vesicle binding response in [6] is 141% (inactive). In addition, the inhibition in experiment [7] was -36.9% (inactive); in experiment [11] it was 6.32% (inactive); in [15] it was -18% (inactive). Besides, the superoxide response (% of plate) in [8] is 99.4% (inactive). For the same molecule, the aptamer binding inhibition in experiment [9] is 0% (inactive). The response in experiment [10] is -22.4% (inactive); in experiment [12], -6.83% (inactive). Moreover, the binding (% of control) in experiment [13] is 116% (inactive). Further, the efflux inhibition (fraction of control) in experiment [14] is -0.09 (inactive). For the same molecule, the differentiation response in experiment [16] was -5.97% (inactive).

`COc1ccc(C(C)=O)c2c1OCCO2`: the percent of DMSO control GFP in [1] was 100% (inactive). Moreover, the values for the GFP response vs DMSO in [2] and in experiment [4] were 94.1% (inactive) and 88.7% (inactive), respectively. For the same molecule, in [3], the percent response of DMSO control was 91.9% (inactive). In addition, the GFP response, % of DMSO in experiment [5] is 97.2% (inactive). Also, the double positive events in experiment [6] came to 65.9%. The vesicle binding response in experiment [6] is 891% (inactive). For the same molecule, the inhibition in experiment [7] was -2.53% (inactive); in experiment [11] it was 14.1% (inactive); in experiment [15], 11% (inactive). In [8], the superoxide response (% of plate) was 97.6% (inactive). The aptamer binding inhibition in experiment [9] was 1% (inactive). Moreover, the response in [10] is 3.38% (inactive); in experiment [12], 0.17% (inactive). The binding (% of control) in experiment [13] is 99.5% (inactive). Also, the efflux inhibition (fraction of control) in experiment [14] is -0.07 (inactive). For the same molecule, the differentiation response in [16] is -1.71% (inactive).

On to `CCC(CO)NCCNC(CC)CO` (stereo not given), for which the percent of DMSO control GFP in experiment [1] is 95.5% (inactive). For the same molecule, the GFP response vs DMSO was 139% (inactive) in [2] and 87.5% (inactive) in [4]. Also, the percent response of DMSO control in [3] is 101% (inactive). Also, in experiment [5], the GFP response, % of DMSO was 97.7% (inactive). This molecule also returned a double positive events in [6] of 66.7%. Moreover, the vesicle binding response in experiment [6] is 133% (inactive). Moreover, the results for the inhibition in experiment [7], in experiment [11] and in [15] were 4.52% (inactive), 33.3% (inactive) and 114% (active), respectively. The superoxide response (% of plate) in experiment [8] was 91.3% (inactive). Further, the aptamer binding inhibition in experiment [9] was -1% (inactive). For the same molecule, the response in experiment [10] is 3.66% (inactive); in [12], -3.71% (inactive). Also, the binding (% of control) in [13] is 103% (inactive). Also, in experiment [14], the efflux inhibition (fraction of control) is -0.28 (inactive). Also, the differentiation response in experiment [16] was -1.64% (inactive).

(Values after PubChem BioAssay.)
